According to PubChem BioAssay:
Active and inactive are the calls of the source.

What was measured:
Albumin (Bos taurus) = Albumin (Bos taurus) (UniProt P02769); test: compounds binding labelled BSA control protein – biochemical, small-molecule microarray, Alexa647 label, 635/667 nm fluorescence, artefact control for SMM control protein annotation, profiling panel (AID 1118); conditions: BSA-A647 binding, fluorescence 635 nm, higher = more signal;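 also: score merges 667 nm emission intensity and signal-to-noise per printed compound spot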
Albumin (Bos taurus), sequence (P02769 whole entry, looked up): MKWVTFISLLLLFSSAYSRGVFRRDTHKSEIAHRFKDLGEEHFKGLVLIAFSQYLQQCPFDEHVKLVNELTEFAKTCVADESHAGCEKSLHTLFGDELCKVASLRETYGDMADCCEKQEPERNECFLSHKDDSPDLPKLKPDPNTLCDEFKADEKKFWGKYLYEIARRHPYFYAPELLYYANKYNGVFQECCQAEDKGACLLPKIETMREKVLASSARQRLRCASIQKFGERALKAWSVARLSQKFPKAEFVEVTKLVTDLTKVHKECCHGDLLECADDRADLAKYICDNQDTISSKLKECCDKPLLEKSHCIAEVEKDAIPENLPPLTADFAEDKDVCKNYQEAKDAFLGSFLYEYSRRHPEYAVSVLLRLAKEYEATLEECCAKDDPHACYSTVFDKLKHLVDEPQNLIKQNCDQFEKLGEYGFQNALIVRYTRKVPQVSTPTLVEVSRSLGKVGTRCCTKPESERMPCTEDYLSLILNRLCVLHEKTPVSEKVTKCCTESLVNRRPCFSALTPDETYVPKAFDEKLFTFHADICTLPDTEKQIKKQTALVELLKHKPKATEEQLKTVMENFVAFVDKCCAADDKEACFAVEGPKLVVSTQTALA

[1] = probe aXIP binding to arrayed compounds – biochemical, NeuroSMM set, 635/667 nm fluorescence, primary screen (AID 1119); conditions: small-molecule microarray, higher = more signal, called active from +8 up or from −8 down;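 also: probe is the protein aXip251-270 applied at 1 µg/mL to compound-printed slides; binding of probe to printed compounds measured as 667 nm fluorescence plus signal to noise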
[2] = probe aNOTCH3 binding on compound microarray – biochemical, small-molecule microarray, 635/667 nm fluorescence, primary screen (AID 1120); conditions: higher = more signal;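 also: probe is a biotin-tagged antibody raised against NOTCH3 rather than NOTCH3 protein; score merges spot fluorescence near 667 nm with spot signal to noise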
[3] = probe aNOTCH2 binding on compound microarray – biochemical, small-molecule microarray, 635/667 nm fluorescence, primary screen (AID 1121); conditions: higher = more signal;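 also: score merges feature fluorescence read at 667 nm with its signal to noise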
[4] = molecular target: Carbonic anhydrase 2 (Homo sapiens) (UniProt P00918); test: compounds binding carbonic anhydrase 2 – biochemical, small-molecule microarray, Alexa647-labelled CAII, profiling panel (AID 1122); conditions: CAII-A647 binding fluorescence, higher = more signal
[5] = COS7 lysate on small-molecule microarray, probe aHis, 635 nm (AID 1123); conditions: COS7 cell lysate, fluorescence, higher = more signal;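 also: z-score combines 667nm fluorescence intensity with signal-to-noise per printed compound spot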
[6] = probe aLAP1 signal on lysate-treated microarray – cell lysate, small-molecule microarray, COS7 lysate, primary screen (AID 1124); conditions: probe aLAP1, fluorescence, higher = more signal;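 also: lysate comes from COS7 cells expressing LAP1 and is applied at 0.3 µg/mL; score merges spot fluorescence near 667 nm with signal-to-noise over triplicate slides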
Sam68 (KHDRBS1) = test: compounds binding KHDRBS1 protein – biochemical, small-molecule microarray, 635 nm fluorescence, primary screen (AID 1125); conditions: higher = more signal;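 also: score merges 667 nm channel intensity with signal to noise over triplicate slides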
[7] = tested on: Chordin-like protein 2 (CHRDL2); test: compounds binding chordin-like 2 – biochemical, small-molecule microarray, 635 nm fluorescence, primary screen (AID 1126); conditions: fluorescence 635 nm, higher = more signal;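 also: printed compound slides probed with Chrdl2 protein at 4 µg/mL for 1 h at 4 C; score merges 667 nm emission intensity with signal to noise over three replicate slides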
[8] = molecular target: Concanavalin-A (Canavalia ensiformis) (UniProt P02866); test: compounds binding concanavalin A lectin – biochemical, small-molecule microarray, Alexa647 label, 635 nm, artefact control for SMM control protein annotation, primary screen (AID 1127); conditions: ConA-A647 binding fluorescence, higher = more signal;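 also: z combines 667 nm emission intensity with signal-to-noise across three replicate slides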
Concanavalin-A (Canavalia ensiformis), sequence (P02866 whole entry, looked up): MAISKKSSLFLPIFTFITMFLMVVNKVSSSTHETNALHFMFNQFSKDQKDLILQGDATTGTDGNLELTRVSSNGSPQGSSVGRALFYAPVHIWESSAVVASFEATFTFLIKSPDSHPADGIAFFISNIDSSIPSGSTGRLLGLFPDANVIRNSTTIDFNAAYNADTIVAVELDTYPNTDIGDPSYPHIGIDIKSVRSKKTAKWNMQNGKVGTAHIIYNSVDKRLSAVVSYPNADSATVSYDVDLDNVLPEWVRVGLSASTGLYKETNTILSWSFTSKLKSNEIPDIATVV

[9] = compounds binding Alexa647 anti-His antibody – biochemical, small-molecule microarray, 635 nm fluorescence, artefact control for SMM control protein annotation, primary screen (AID 1128); conditions: higher = more signal;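 also: score merges feature fluorescence with signal-to-noise for each printed compound spot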
[10] = tested on: Human papillomavirus type 1a E7 protein (residues 1-88); test: HPV1a E7 small-molecule binders, primary screen, biochemical, small-molecule microarray, residues 1-88, 635 nm (AID 1129); conditions: small-molecule microarray binding, fluorescence 635 nm; higher = more signal
[11] = molecular target: Focal adhesion kinase 1 (Homo sapiens) (UniProt Q05397); test: PTK2 protein binding on printed compound slides – biochemical, small-molecule microarray, 635/667 nm fluorescence, BSA, DTT, primary screen (AID 1130); conditions: 635 nm fluorescence, higher = more signal;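 also: composite of spot emission at 667 nm and signal to noise over triplicate slides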
Focal adhesion kinase 1 (Homo sapiens), sequence (Q05397 whole entry, looked up): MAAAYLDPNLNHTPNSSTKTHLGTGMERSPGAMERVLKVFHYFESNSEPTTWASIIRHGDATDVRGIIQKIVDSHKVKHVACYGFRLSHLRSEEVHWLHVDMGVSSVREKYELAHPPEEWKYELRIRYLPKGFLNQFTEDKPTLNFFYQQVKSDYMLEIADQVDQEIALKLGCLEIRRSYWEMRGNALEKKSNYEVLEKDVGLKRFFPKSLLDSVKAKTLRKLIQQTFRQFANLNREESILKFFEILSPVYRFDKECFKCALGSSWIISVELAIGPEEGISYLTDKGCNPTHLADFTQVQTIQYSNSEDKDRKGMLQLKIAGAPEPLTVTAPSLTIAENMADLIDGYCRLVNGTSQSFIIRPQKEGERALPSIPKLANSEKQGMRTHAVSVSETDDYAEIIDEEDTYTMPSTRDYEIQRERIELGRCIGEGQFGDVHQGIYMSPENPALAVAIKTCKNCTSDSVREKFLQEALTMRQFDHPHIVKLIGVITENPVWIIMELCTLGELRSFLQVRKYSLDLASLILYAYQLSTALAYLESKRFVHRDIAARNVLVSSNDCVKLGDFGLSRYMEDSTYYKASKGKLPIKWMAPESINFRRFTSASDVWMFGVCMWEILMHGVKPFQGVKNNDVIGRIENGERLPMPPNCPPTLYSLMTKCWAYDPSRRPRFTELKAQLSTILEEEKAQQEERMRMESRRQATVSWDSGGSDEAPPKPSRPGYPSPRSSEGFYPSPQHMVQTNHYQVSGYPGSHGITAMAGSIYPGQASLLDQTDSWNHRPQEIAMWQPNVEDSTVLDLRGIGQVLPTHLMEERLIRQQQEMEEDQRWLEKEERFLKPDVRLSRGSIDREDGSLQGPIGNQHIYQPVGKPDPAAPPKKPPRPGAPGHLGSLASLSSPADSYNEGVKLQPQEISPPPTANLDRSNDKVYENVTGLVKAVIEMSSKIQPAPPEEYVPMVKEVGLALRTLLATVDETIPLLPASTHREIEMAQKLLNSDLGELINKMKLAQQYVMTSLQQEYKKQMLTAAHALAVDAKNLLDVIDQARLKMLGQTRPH

[12] = tested on: Fibrinogen (Alexa647-labelled); test: Alexa647-fibrinogen binding to printed small molecules – biochemical, small-molecule microarray, 635/667 nm fluorescence, artefact control for SMM control-protein annotation, profiling panel (AID 1131); conditions: fibrinogen-A647 binding fluorescence, higher = more signal;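 also: z-score merges 667 nm fluorescence with per-spot signal-to-noise over triplicate slides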
[13] = molecular target: Follistatin (Homo sapiens) (UniProt P19883); test: FST protein binding to printed compounds – biochemical, small-molecule microarray, 635/667 nm fluorescence, primary screen (AID 1132); conditions: 635 nm fluorescence, higher = more signal
Follistatin (Homo sapiens), sequence (P19883 whole entry, looked up): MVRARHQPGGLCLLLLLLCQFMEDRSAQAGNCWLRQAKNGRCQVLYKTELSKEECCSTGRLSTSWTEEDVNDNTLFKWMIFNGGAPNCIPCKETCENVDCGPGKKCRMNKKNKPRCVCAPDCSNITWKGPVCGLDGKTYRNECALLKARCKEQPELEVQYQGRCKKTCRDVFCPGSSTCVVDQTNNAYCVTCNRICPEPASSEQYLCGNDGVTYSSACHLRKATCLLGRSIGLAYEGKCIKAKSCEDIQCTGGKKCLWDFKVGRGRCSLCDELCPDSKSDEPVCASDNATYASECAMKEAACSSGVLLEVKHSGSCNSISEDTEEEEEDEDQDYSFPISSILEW

[14] = molecular target: Fibroblast growth factor 2 (Homo sapiens) (UniProt P09038); test: basic fibroblast growth factor binding to printed compounds – biochemical, small-molecule microarray, 635/667 nm fluorescence, primary screen (AID 1133); conditions: FGF2, fluorescence 635/667, higher = more signal
Fibroblast growth factor 2 (Homo sapiens), sequence (P09038 whole entry, looked up): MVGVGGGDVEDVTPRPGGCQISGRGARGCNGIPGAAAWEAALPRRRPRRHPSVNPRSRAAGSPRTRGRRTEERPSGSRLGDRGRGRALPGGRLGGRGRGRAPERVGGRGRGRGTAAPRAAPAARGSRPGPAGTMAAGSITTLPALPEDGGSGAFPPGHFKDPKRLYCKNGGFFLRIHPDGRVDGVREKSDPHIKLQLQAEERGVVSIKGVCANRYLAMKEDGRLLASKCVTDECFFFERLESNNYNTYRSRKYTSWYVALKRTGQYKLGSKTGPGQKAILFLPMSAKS

[15] = JC-1 mitochondrial potential readout, lung cancer cells – cell-based, A549, JC-1 fluorescence, basal, 24 h, 100 nL, profiling panel (AID 1138); conditions: higher = more signal;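 also: A549 lung adenocarcinoma cells under basal conditions with no added stimulus; test concentration not given here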
Lefty1 = Lefty1 protein binding to printed compounds – biochemical, small-molecule microarray, 635/667 nm fluorescence, primary screen (AID 1139); conditions: fluorescence 635/667, higher = more signal
[16] = tested on: wheat germ agglutinin (Triticum aestivum), Alexa647-labelled; test: Alexa647-WGA lectin binding to printed small molecules – biochemical, small-molecule microarray, 635/667 nm fluorescence, artefact control for SMM control-protein annotation, profiling panel (AID 1140); conditions: WGA-A647 binding, 635 nm fluorescence, higher = more signal;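 also: score merges 667 nm feature emission with signal to noise over triplicate slides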
[17] = molecular target: Luciferin 4-monooxygenase (Photinus pyralis) (UniProt P08659); test: inhibition of purified Photinus pyralis luciferase – biochemical, luminescence, purified enzyme, 2006 set, primary screen (AID 1141); conditions: purified firefly luciferase, SteadyGlo luminescence, 30 min; higher = more signal, called active from +8 up or from −8 down;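 also: cell-free assay with purified firefly luciferase at 100 ng per well in PBS; test concentration not given here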
Luciferin 4-monooxygenase (Photinus pyralis), sequence (P08659 whole entry, looked up): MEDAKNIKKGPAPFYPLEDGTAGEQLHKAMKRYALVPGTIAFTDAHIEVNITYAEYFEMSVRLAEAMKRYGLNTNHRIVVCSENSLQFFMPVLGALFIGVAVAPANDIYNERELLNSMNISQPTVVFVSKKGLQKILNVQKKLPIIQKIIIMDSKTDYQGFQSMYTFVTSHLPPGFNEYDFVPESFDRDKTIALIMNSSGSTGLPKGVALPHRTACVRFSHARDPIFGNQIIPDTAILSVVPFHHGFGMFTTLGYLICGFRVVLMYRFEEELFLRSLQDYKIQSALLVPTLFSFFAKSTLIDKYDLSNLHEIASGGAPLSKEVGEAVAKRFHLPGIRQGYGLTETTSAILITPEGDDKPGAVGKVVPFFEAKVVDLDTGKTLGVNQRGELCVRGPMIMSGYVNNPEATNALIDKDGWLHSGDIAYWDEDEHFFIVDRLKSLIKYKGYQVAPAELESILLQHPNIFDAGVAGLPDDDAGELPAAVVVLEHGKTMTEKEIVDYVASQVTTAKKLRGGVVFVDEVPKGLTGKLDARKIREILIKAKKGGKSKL

Structure (SMILES)	composite z-score (Albumin (Bos taurus))	composite Z-score [1]	composite z-score [2]	composite z-score [3]	composite z-score [4]	composite z-score [5]	composite z-score [6]	composite z-score (Sam68 (KHDRBS1))	composite z-score [7]	composite z-score [8]	composite z-score [9]	composite z-score [10]	composite z-score [11]	composite z-score [12]	composite z-score [13]	composite z-score [14]	z-score [15]	composite z-score (Lefty1)	composite z-score [16]	z-score [17]
CCCCC#C[C@@H]1C=C[C@H](OC(C)=O)[C@@H](COC(C)=O)O1	0.678	0.299 (inactive)	0.0758	-0.0698	-0.0641	0.015	-0.406	0.581	0.282	0.475	0.113	0.283	-0.0443	0.88	0.248	0.316	-0.79	0.487	0.219	-1.41 (inactive)
COc1cccc([C@H]2Oc3ccc(OC)cc3C(=NO[C@@H](C)c3cn([C@H](CO)Cc4ccccc4)nn3)[C@@H]2O)c1	0.874	0.637 (inactive)	-0.132	-0.207	-0.0163	0.107	0.664	-0.0592	-0.54	0.373	-2.13	-0.92	-0.104	0.778	-0.476	0.109	-1.09	0.102	0.305	-0.0592 (inactive)
CCCNC(=O)OC[C@H]1O[C@H](CCON=C(C)CCC(=O)OC[C@H]2O[C@H](c3ccccc3)C=C[C@@H]2Oc2ccc(OC)cc2)C=C[C@@H]1Oc1ccc(OC)cc1	0.161	-0.0662 (inactive)	-0.0762	-0.14	-0.459	-0.528	-0.155	-1.25	-0.181	-0.721	2.6	-1.45	-0.447	-0.467	-0.342	-0.273	0.424	0.171	0.619	1 (inactive)
C#CCCCON=C1[C@H]2CCn3c(=O)n(-c4ccccc4)c(=O)n3[C@H]2[C@H](O)[C@@H]2O[C@H]12	0.37	-0.377 (inactive)	-0.0601	-0.142	-0.181	-0.169	-0.0252	0.131	0.609	0.184	0.303	0.875	0.093	0.436	0.295	0.27	0.94	0.66	0.107	-1.32 (inactive)
CC(C)CON=C1[C@H]2CCn3c(=O)n(Cc4cc5c(cc4Cl)OCO5)c(=O)n3[C@H]2[C@H](O)[C@@H]2O[C@H]12	-0.0261	0.242 (inactive)	-0.0328	-0.0718	0.0904	-0.182	-0.177	0.344	0.529	0.702	0.158	0.489	0.217	0.172	0.768	0.42	-0.937	0.452	-0.121	0.748 (inactive)
